Several values for one entry are separate records, joined by “and”; a condition that tells them apart may be missing. Equal values may be shown once. Where a name gives a salt, the structure may show the parent alone.
Assays:
Assay in all cases: thermal shift delta Tm vs DMSO control; higher = stronger stabilization (binding)
Settings in all cases: 12.5 µM; protein concentration 2 µM
[1] = tested on: LOC_OS02G45750-cb003
Summary of the method: (§1)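 Rice kinase domain constructs were expressed in E. coli, purified, and tested by differential scanning fluorimetry with compound added in DMSO. Each well of a 96-well plate held 19.5 μl of 2 μM kinase in 100 mM potassium phosphate pH 7.5, 150 mM NaCl, 10% glycerol and 5 × SYPRO Orange, and fluorescence was read from 25°C to 95°C at 0.05°C/s. The melting temperature shift is the mean of triplicates, taken against protein with DMSO alone after Boltzmann fitting.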

[2] = tested on: LOC_OS02G54510-cb004
Summary of the method: as §1

[3] = tested on: LOC_OS03G04050-cb001
Summary of the method: as §1

[4] = tested on: LOC_OS03G12390-cb001
Summary of the method: as §1

[5] = tested on: LOC_OS03G27990-cb004
Summary of the method: as §1

[6] = tested on: LOC_OS03G50450-cb001
Summary of the method: as §1

[7] = tested on: LOC_OS03G50810-cb003
Summary of the method: as §1

[8] = tested on: LOC_OS04G35114-cb001
Summary of the method: as §1

[9] = tested on: T1, LOC_OS04G38480-cb003
T1 sequence (whole entry): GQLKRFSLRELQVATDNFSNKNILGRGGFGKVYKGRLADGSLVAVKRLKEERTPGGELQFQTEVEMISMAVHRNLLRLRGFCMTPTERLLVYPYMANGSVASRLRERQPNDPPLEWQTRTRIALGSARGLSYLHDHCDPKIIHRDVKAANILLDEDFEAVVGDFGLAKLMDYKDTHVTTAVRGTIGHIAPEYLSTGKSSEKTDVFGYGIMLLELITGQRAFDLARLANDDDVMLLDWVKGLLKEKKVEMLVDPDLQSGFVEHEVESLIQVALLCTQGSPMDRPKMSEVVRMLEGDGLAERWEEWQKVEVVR
Summary of the method: as §1

[10] = tested on: T2, LOC_OS04G41100-cb001
T2 sequence (whole entry): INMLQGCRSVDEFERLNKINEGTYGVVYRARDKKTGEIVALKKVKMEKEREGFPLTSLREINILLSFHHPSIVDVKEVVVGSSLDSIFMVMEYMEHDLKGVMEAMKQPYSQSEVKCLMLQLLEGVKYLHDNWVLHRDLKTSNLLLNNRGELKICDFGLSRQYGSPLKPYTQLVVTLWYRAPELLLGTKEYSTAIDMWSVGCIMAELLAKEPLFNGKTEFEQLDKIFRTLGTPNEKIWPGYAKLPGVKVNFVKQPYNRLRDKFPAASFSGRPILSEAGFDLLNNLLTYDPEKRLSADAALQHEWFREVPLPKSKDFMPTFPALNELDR
Summary of the method: as §1

Row | SMILES | thermal shift delta Tm [1] | thermal shift delta Tm [2] | thermal shift delta Tm [3] | thermal shift delta Tm [4] | thermal shift delta Tm [5] | thermal shift delta Tm [6] | thermal shift delta Tm [7] | thermal shift delta Tm [8] | thermal shift delta Tm [9] | thermal shift delta Tm [10]
1 | Nc1nccc(Oc2ccc(NC(=O)c3c[nH]cc(-c4ccc(F)cc4)c3=O)cc2F)c1Cl | 1.54 °C | 0.77 °C | 0.58 °C | 0.55 °C | 0.24 °C | 0.31 °C | 1.15 °C | 0.58 °C | 2.79 °C | 3.39 °C
2 | CN(C[C@@H]1COCCO1)S(=O)(=O)Nc1ccc2ccc3ncc(-c4cnn(C)c4)cc3c(=O)c2c1 | 9.61 °C | 0.42 °C | 0.37 °C | 0.09 °C | 1.72 °C | 0.44 °C | 3.78 °C | 7.88 °C | 2.89 °C | 0.3 °C
3 | O=C(Nc1cnn2ccc(N3CCC[C@@H]3c3cc(F)ccc3F)nc12)N1CC[C@H](O)C1 [Larotrectinib (LOXO-101) sulfate] | 1.75 °C | 0.37 °C | 0.11 °C | -0.11 °C | 0.01 °C | 0.17 °C | 0.5 °C | 1.91 °C | 1.2 °C | 0.27 °C
4 | c1ccc(-c2[nH]ncc2-c2ccnc3ccccc23)nc1 | 0.48 °C | 0.4 °C | 0.67 °C | 0.41 °C | 0.25 °C | 0.76 °C | 0.28 °C | 0.25 °C | 2.34 °C | 0.99 °C
5 | CN(c1ncccc1CNc1nc(Nc2ccc3c(c2)CC(=O)N3)ncc1C(F)(F)F)S(C)(=O)=O | 6.83 °C and 7.06 °C | 1.05 °C and 1.09 °C | 0.54 °C and 0.38 °C | 3.95 °C and 4.88 °C | 2.23 °C and 2.44 °C | 2.36 °C and 2.48 °C | 3.64 °C and 4.1 °C | 4.17 °C and 4.61 °C | 1.77 °C and 2.12 °C | 1.82 °C and 1.92 °C
6 | COc1cc2/c(=N/c3ccc(Br)cc3F)nc[nH]c2cc1OCC1CCN(C)CC1 [Vandetanib (ZD6474)] | 3.64 °C | 0.98 °C | 0.67 °C | 2.45 °C | 2.29 °C | 1.05 °C | 2.26 °C | 8.6 °C | 3.76 °C | 0.73 °C
7 | O=C(NCCO)c1cccc(-c2cc(Nc3ccc(OC(F)(F)F)cc3)ncn2)c1 | -1.95 °C | 0.81 °C | 0.63 °C | -0.13 °C | 0.4 °C | 0.68 °C | 0.15 °C | 0.49 °C | 0.52 °C | 0.56 °C
8 | COc1cc2ncnc(Nc3ccc(F)c(Cl)c3)c2cc1OCCCN1CCOCC1 [Gefitinib (ZD1839)] | 1.36 °C | 0.04 °C | 0.31 °C | 1.33 °C | 0.64 °C | 0.05 °C | 1.04 °C | 4.83 °C | 1.76 °C | 0.77 °C
9 | COc1cc(Nc2c(C#N)cnc3cc(OCCCN4CCN(C)CC4)c(OC)cc23)c(Cl)cc1Cl [Bosutinib (SKI-606)] | 0.12 °C | 0.16 °C | 0.26 °C | 0.07 °C | 0.12 °C | -0.11 °C | -0.09 °C | 0.86 °C | 1.14 °C | 0.53 °C
10 | Cc1cc(Nc2ncnc3ccc(NC4=NC(C)(C)CO4)cc23)ccc1Oc1ccn2ncnc2c1 [Irbinitinib (ARRY-380, ONT-380)] | 0 °C | 0.14 °C | 0.65 °C | -3.39 °C | -0.73 °C | -0.45 °C | -0.83 °C | -1.83 °C | 0.82 °C | 0.49 °C
11 | CCn1nc(C2CCN(C(=O)CCO)CC2)nc1-c1cnc(N)c(-c2nnc(C(C)(C)C)o2)n1 | 3.05 °C | 0.25 °C | 0.43 °C | 4.97 °C | 0.52 °C | 0.05 °C | 0.89 °C | 4.72 °C | 2.09 °C | 0.3 °C
12 | OCCn1cc(-c2ccc3c(c2)CC/C3=N\O)c(-c2ccncc2)n1 | 0.34 °C | 0.15 °C | 0.48 °C | 0.53 °C | 0 °C | 0.31 °C | 0.5 °C | 0.11 °C | 0.49 °C | 0.67 °C
13 | O=C1NC(=O)/C(=C/c2ccc3c(c2)OC(F)(F)O3)S1 | 1.3 °C | 0.48 °C | 0.81 °C | 0.94 °C | 0.43 °C | 0.55 °C | 0.65 °C | 0.97 °C | 1.58 °C | 0.5 °C
14 | Cc1ncc(CO)c(CO)c1O [Pyridoxine] | 0.81 °C | -0.02 °C | 0.53 °C | -0.09 °C | 0.25 °C | 0.62 °C | 0.03 °C | -0.36 °C | 0.12 °C | 0.24 °C
15 | Oc1cc(O)cc(/C=C/c2ccc(O)c(O)c2)c1 [Piceatannol] | -0.87 °C | 0.68 °C | 0.78 °C | -0.65 °C | 0.48 °C | 0.23 °C | 0.47 °C | 0.4 °C | 1.45 °C | 0.8 °C
16 | C[C@@H]1CN(C(=O)c2ccc(NC(=O)c3cc(O[C@H](C)c4c(Cl)ccc(F)c4Cl)c(N)nn3)cc2)C[C@H](C)N1 [Ensartinib (X-396)] | 6.54 °C | 3.48 °C | -0.25 °C | 2.86 °C | 0.07 °C | 0.15 °C | 5 °C | 8.12 °C | 5.86 °C | 0.2 °C
17 | CCN(C)S(=O)(=O)Nc1ccc(F)c(C(=O)c2c[nH]c3ncc(-c4cnc(C5CC5)nc4)cc23)c1F | 3.15 °C | 0.87 °C | 0.3 °C | 0.5 °C | 0.47 °C | 0.08 °C | 0.44 °C | 2.53 °C | 0.81 °C | 0.37 °C
18 | Cc1nc(N)sc1-c1ccnc(Nc2ccc(N3CCOCC3)cc2)n1 | 3.37 °C | 1.11 °C | 0.62 °C | 3.79 °C | 1.2 °C | 1.67 °C | 2.84 °C | 5.04 °C | 2.31 °C | 1.72 °C
19 | COc1cc(OC)cc(-c2cc3cnc(N)nc3nc2NC(=O)NC(C)(C)C)c1 | 0.88 °C | 0.19 °C | 0.34 °C | 0.31 °C | 0.16 °C | 0.18 °C | 0.24 °C | 0 °C | 0.52 °C | 0.39 °C
20 | CNC(=O)c1cc(COc2nnc(Nc3ccc(Cl)cc3)c3ccoc23)ccn1 [Telatinib] | 0.27 °C | 0.15 °C | 0.24 °C | -0.25 °C | 0.21 °C | 0.19 °C | 0.38 °C | 0.7 °C | 1.95 °C | 1.53 °C
21 | O=C(O)c1cc(O)c2c(c1)[C@@H]([C@H]1c3cc(C(=O)O)cc(O)c3C(=O)c3c(O[C@@H]4O[C@H](CO)[C@@H](O)[C@H](O)[C@H]4O)cccc31)c1cccc(O[C@@H]3O[C@H](CO)[C@@H](O)[C@H](O)[C@H]3O)c1C2=O [Sennoside B] | 0.1 °C | -0.47 °C | 1.23 °C | 0.74 °C | 0.89 °C | 0.17 °C | 1.04 °C | 0.32 °C | 3.9 °C | 0.24 °C
